# Screening data from PubChem.
# Shown is part of a subset that was picked to be rich in hits.
# HIV RNase H inh-1: blocks HIV-1 RNase H cleavage of RNA/DNA duplex; inhibition, % at 10 µM; 65,000 compounds, 1.9% hits; RT-RNase H RNA/DNA duplex cleavage, fluorescence; in the data active = inhibition above about 50%
# HIV RNase H inh-2: confirmation of HIV-1 reverse transcriptase RNase H inhibitors; inhibition, % at 10 µM; Recombinant RT RNase H, fluorescent RNA/DNA duplex cleavage; 1,000 compounds, 39% hits; AID 651; shares compounds with HIV RNase H inh-1; in the data active = inhibition above about 48%; inconclusive = no clear call, values can overlap the other calls
# The depositor's hits bear a star; ? = inconclusive.
SMILES,HIV RNase H inh-1,others
Cc1ccc(Cn2nc(C)c(NC(=O)c3cc(-c4ccco4)on3)c2C)cc1,-2.8,
CCOC(=O)c1ccc(CNC(=O)c2cc3cccc(OC)c3oc2=O)o1,-12.1,
COc1ccc(NC(=O)CC2Sc3ncnn3C2=O)cc1 (stereo unspecified),2.5,
Cc1ccc2oc3c(c(=O)c2c1)C(c1cccc(Br)c1)N(Cc1ccco1)C3=O (stereo unspecified),60.4*,HIV RNase H inh-2=?
Cc1cc(C)n2c(=S)[nH]nc2n1,74.4*,HIV RNase H inh-2=66.8*
Clc1ccc(Cl)c(-c2nn3c(Cn4cnc5ccccc54)nnc3s2)c1,-30.1,
CC(NC(=O)NC1CCCCC1)C(c1cccs1)N1CCN(C)CC1 (stereo unspecified),-7.0,
O=C(Nc1ccccc1Oc1ccccc1)C1CC1,-16.6,
O=C(COc1ncnc2ccccc12)NCCCN1CCCC1=O,5.2,
COCCCNC(=O)C1CCN(C(=O)Nc2ccc(Cl)cc2)CC1,3.1,
COc1ccc(S(=O)(=O)c2c(N)n(Cc3ccco3)c3nc4ccccc4nc23)cc1,47.2,
c1ccc(N2CCN(c3nc4cc5c(cc4s3)OCO5)CC2)cc1,75.5*,HIV RNase H inh-2=75.7*
COC(=O)C1=C(C)N=c2s/c(=C/c3cccs3)c(=O)n2C1c1cccs1 (stereo unspecified),-6.0,
CCc1ccccc1OCc1nnc(N)s1,-63.0,
Cc1c(NC(=O)c2ccc3c(c2)OCO3)cccc1-c1nc2ccccc2o1,3.5,
CCCCC(=O)NC(Nc1nc(C2CC2)cs1)(C(=O)OCC)C(F)(F)F (stereo unspecified),10.6,
c1ccc(Cc2nn3c(Cn4nnc5ccccc54)nnc3s2)cc1,73.9*,HIV RNase H inh-2=68.2*
Cc1cc(C)c2c(CC(=O)N(CCC#N)Cc3cccnc3)coc2c1,-5.2,
COc1cc(C(c2nnnn2C2CCCC2)N2CCc3ccccc3C2)ccc1O (stereo unspecified),50.7*,HIV RNase H inh-2=22.2
O=c1[nH]c(CN2CCCCC2)nc2c1C1(CCCC1)Cc1ccccc1-2,7.8,
COc1ccc(NC(=O)CSc2nccc(C)n2)cc1,-10.6,
O=C(CCC(=O)c1ccc(F)cc1)OC1CCOC1=O (stereo unspecified),1.1,
c1ccc(Cc2nnc3sc(-c4cccs4)nn23)cc1,85.2*,HIV RNase H inh-2=32.7
CCOC(=O)N1CCC(N2Cc3cccc(C(=O)NCc4ccc(OC)cc4)c3C2=O)CC1,73.2*,HIV RNase H inh-2=44.5
O=C(Cc1cc(=O)[nH]c(=O)[nH]1)NCCN1CCOCC1,-3.7,
SMILES,HIV RNase H inh-1,others
CCC1CCCCN1C(=O)CSc1nnc(-c2c[nH]c3ccccc23)o1 (stereo unspecified),-10.2,
COc1ccc(C(O)C(CC(=O)NCCCOC(C)C)C(=O)NCCCOC(C)C)cc1OC (stereo unspecified),-13.2,
COc1ccccc1NC(=O)c1sc2nc(-c3ccco3)ccc2c1N,83.5*,HIV RNase H inh-2=45.5
CC(C)Oc1ccc(-c2nn(-c3ccccc3)cc2/C=c2\sc3ncnn3c2=O)cc1,70.2*,HIV RNase H inh-2=?
Cc1ccccc1OCC(O)Cn1c(SC(C)C)nc2c1c(=O)[nH]c(=O)n2C (stereo unspecified),66.7*,HIV RNase H inh-2=-9.1
c1ccc(-c2cc(-c3nn4c(-c5ccco5)nnc4s3)c3ccccc3n2)cc1,75.2*,HIV RNase H inh-2=26.0
CCOc1cc(C2C(C(=O)N3CCCCC3)=C(C)NC3=C2C(=O)CCC3)cc(Br)c1O (stereo unspecified),14.6,
COc1ccc(-n2cnnc2SCC(=O)c2cc(C)n(Cc3cccs3)c2C)cc1,1.3,
O=C(c1cccc(S(=O)(=O)NCCOc2ccccc2)c1)N1CCN(c2ncccn2)CC1,-0.4,
CCCCCOc1ccc(C2C(C(C)=O)=C(C)Nc3ncnn32)cc1OC (stereo unspecified),64.2*,HIV RNase H inh-2=-10.0
CCOC(=O)Cc1csc(NC(=O)c2cccc(N3C(=O)CCC3=O)c2)n1,-16.8,
CCCOC(=O)CSC1=C(C#N)C(c2ccccc2OCC)C(C#N)C(=O)N1 (stereo unspecified),5.9,
COC(=O)c1ccc2c(c1)N(Cc1nc(-c3cccc(C)c3)oc1C)C(=O)C1CCCN21 (stereo unspecified),71.2*,HIV RNase H inh-2=66.7*
CCC1(CC)NC(=O)N(CC(=O)Nc2sc3c(c2C(N)=O)CCC3)C1=O,46.2,
CN(C)S(=O)(=O)c1ccc(C(=O)Nc2ccnn2C2CCCCC2)cc1,-4.9,
CC1CCCC(C)N1c1nnc(NC(=O)Cn2c(=O)oc3ccccc32)s1 (stereo unspecified),-4.1,
O=c1cc(C23CC4CC(CC(C4)C2)C3)[nH][nH]1,-0.6,
Cc1cccc2cc(C(c3nnnn3C3CCCC3)N3CCOCC3)c(=O)[nH]c12 (stereo unspecified),-0.2,
c1cnn(-c2nc(N3CCOCC3)nc(N3CCOCC3)n2)c1,-14.9,
CN1CCN(CC(=O)N(C)c2nc(-c3ccccc3)cs2)CC1,-3.3,
CCOC(=O)c1cccc(NC(=O)Cn2cnc3c2c(=O)n(C)c(=O)n3C)c1,-3.8,
COC(=O)c1sc(NC(=O)c2cnccn2)c(C(=O)OC)c1C,6.5,
Cc1ccc2[nH]c3c(=O)n(CCCN4CCOCC4)cnc3c2c1,-4.7,
COc1ccc(C2CC(=O)N3CN(c4ccc(C)c(Cl)c4)CSC3=C2C#N)cc1 (stereo unspecified),20.8,
CCOC(=O)CSc1nc2cc(C)cc(C)c2cc1C#N,10.2,
SMILES,HIV RNase H inh-1,others
CS(=O)(=O)N(CC(=O)N1CCCCCC1)c1ccc(Br)cc1,-10.7,
Cc1cc(NC(=O)c2cc(-c3cccs3)on2)no1,39.2,
Cc1nc2sc3c(c2c(=O)o1)CC(C)(C)OC3,0.1,
CCN1CCN(c2ncnc3c2cnn3-c2ccc(Cl)cc2)CC1,-7.3,
COc1ccc(C(=S)N2CCCC2)cc1C,-7.8,
Clc1ss/c(=N\c2ccccn2)c1Cl,67.8*,HIV RNase H inh-2=41.1
N#CC1=C2SCC(O)(c3ccccc3)N2C(=O)CC1c1ccccc1 (stereo unspecified),-12.1,
COc1ccc(C(=O)Nc2oc(-c3ccccc3)c(-c3ccccc3)c2C#N)cc1OC,62.3*,HIV RNase H inh-2=?
O=C(Cn1cc2c(n1)CCCC2)NC1CCN(Cc2ccccc2)CC1,-6.4,
CCN(CCCn1c(SCC#N)nc2ccccc2c1=O)c1ccccc1,-2.2,
O=C1c2cccc3c(Cl)ccc(c23)C(=O)N1O,-11.9,
O=C(Nc1ccccc1C(=O)NCc1ccco1)c1ccccc1,-10.8,
Cc1cc(C(F)F)n2ncc(C(=O)NCc3ccccc3)c2n1,-2.7,
COc1ccc(N(CC(=O)NCc2cccnc2)S(=O)(=O)c2c(C)nn(C)c2C)cc1,-5.1,
CCOc1ccccc1NC(=O)c1ccc(F)c(S(=O)(=O)N2CCC3(CC2)OCCO3)c1,13.8,
CCOC(=O)c1cc(C(O)(C(F)(F)F)C(F)(F)F)c(/N=C/N(C)C)o1,1.1,
COC(=O)c1nnn(CC(=O)Nc2cccc(Cl)c2C)c1C(=O)OC,-3.9,
Cc1cc(OCc2nn[nH]n2)c2c(C)c(Cc3ccccc3)c(=O)oc2c1,-2.9,
CCOCC(=O)Nc1c(C(=O)Nc2ccc(OC)cc2OC)oc2ccccc12,16.8,
Cc1ccc(NC(=O)c2cc(-c3ccco3)on2)cc1,-14.3,
CC(=O)C1=C(C)NC(SCC(=O)c2ccc(C)cc2)=C(C#N)C1c1ccco1 (stereo unspecified),-21.6,
Cc1cccc(-c2nnc3n2N=C(c2ccccc2Br)CS3)c1,-28.5,
CCSc1nc2c(c(=O)[nH]c(=O)n2C)n1CC(O)COc1ccccc1C (stereo unspecified),75.7*,HIV RNase H inh-2=37.1
C=CCN(C(=O)CCC(=O)O)C1CC(=O)N(c2ccc(OCCC)cc2)C1=O (stereo unspecified),-2.2,
O=C(COc1cc(Cl)ccc1Cl)Nc1nnc(CC(=O)N2CCOCC2)s1,80.4*,HIV RNase H inh-2=11.2
COc1ccc(CCNC(=O)CSc2nnc(-c3ccc(F)cc3)o2)cc1OC,2.7,
